An excerpt weighted towards active compounds, which were near 5.4% of everything screened.
ALR inh – inhibitors of human ALR sulfhydryl oxidase, primary screen, biochemical, H2O2 detection, HRP-luminol luminescence, single point | FAD-linked sulfhydryl oxidase ALR (Homo sapiens), P55789 | purified ALR, DTT oxidation | inhibition, % (no concentration beside the values) | 290,000 compounds, 3.8% hits;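 active = mean replicate inhibition above about 79%, with every replicate also reaching it, limit read from the data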
PHOSPHO1 block – PubChem AID 1565. recombinant PHOSPHO1, absorbance phosphatase assay. inhibition, % at 13.3 µM. Phosphoethanolamine/phosphocholine phosphatase (Homo sapiens), Q8TCT1. 290,000 compounds, 1.1% hits; in the data active = inhibition above about 60%
Target sequence (Q8TCT1 whole entry, looked up): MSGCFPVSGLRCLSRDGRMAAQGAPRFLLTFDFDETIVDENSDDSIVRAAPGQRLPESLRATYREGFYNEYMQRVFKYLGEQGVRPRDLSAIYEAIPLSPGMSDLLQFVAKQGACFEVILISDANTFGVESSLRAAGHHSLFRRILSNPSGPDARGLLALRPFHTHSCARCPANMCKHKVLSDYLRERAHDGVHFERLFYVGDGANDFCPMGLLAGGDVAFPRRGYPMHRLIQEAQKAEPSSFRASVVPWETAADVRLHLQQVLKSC
A3G deaminase – APOBEC3G DNA deaminase inhibitors, primary screen, biochemical, fluorescence, single-stranded DNA substrate, uHTS. DNA dC->dU-editing enzyme APOBEC-3G (Homo sapiens), Q9HC16. recombinant A3G, ssDNA deamination FAM/TAMRA fluorescence. inhibition, % at 20 µM. 330,000 compounds, 0.28% hits. AID 493012, 2011;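 active = inhibition of at least 40% at 20 µM, with no more than 30% in the related APOBEC3A deaminase screen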;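 also: plate controls were DMSO wells with A3G for no effect and wells lacking A3G enzyme for full effect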
APOBEC3A inh – APOBEC3A ssDNA deaminase inhibitors, primary screen, selectivity assay for APOBEC3G inhibitor project, biochemical, FAM/TAMRA oligo cleavage fluorescence; recombinant A3A, FAM/TAMRA ssDNA deamination fluorescence; inhibition, % at 20 µM; AID 493011, 2011; 330,000 compounds, 0.41% hits;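 active = at least 40% inhibition at 20 µM here, with at most 30% in a related deaminase screen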;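 also: plate controls were A3A with DMSO for no effect and wells lacking A3A enzyme for full effect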
Target sequence (P31941 whole entry, looked up): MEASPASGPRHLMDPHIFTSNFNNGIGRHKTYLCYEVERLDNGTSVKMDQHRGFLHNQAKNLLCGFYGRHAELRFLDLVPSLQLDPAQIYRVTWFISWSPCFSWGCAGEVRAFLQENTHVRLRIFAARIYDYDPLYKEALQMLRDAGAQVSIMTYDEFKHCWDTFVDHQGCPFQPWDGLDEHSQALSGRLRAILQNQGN
rCAG binder – binders of r(CAG) RNA repeats, primary screen, biochemical, fluorescence | r(CAG) RNA repeat, TO-PRO-1 dye displacement fluorescence | inhibition, % at 3 µM | 370,000 compounds, 1.3% hits;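 active = inhibition above the plate cutoff, the mean of all test compounds on that plate plus 3 SD, cut at about 35% in these data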;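 also: 0% = DMSO alone and 100% = 100 µM mitoxantrone as full dye displacement; higher means more dye released from RNA so lower well fluorescence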
aDG glyco act – activators of alpha-DG glycosylation, primary screen, uHTS, Pro5-aDG cells, AlphaScreen; activation, % at 10 µM; 360,000 compounds, 0.22% hits; AID 624168, 2012; alpha-DG glycosylation AlphaScreen (IIH6); 0% Pro5, 100% B10-LARGE cell signal;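 active = activation of at least 8% versus controls, or a plate z-score of at least 8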;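 also: Pro5 are CHO cells carrying HIG-tagged alpha-DG that lacks glycosylation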
rCAG bind conf – small molecules binding CAG repeat RNA – biochemical, fluorescence, confirmation | shares compounds with rCAG binder | 4,300 compounds, 70% hits | r(CAG) RNA repeat, TO-PRO-1 dye displacement fluorescence | AID 652065, 2013 | inhibition, % at 3 µM;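 active = inhibition above a per-plate cutoff, the mean inhibition of sample wells plus 3 SD, cut at about 35% in these data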;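 also: loss of TO-PRO-1 fluorescence as compound displaces dye from 1x1 AA loop RNA; 0% = DMSO only wells and 100% = 100 µM mitoxantrone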
DNA CAG counter – displacement of TO-PRO-1 from CAG DNA duplex, counter-screen for rCAG RNA repeat binder project, biochemical, fluorescence, TO-PRO-1 dye, d(CAG) DNA oligo | shares compounds with rCAG binder | d(CAG) DNA oligo TO-PRO-1 dye displacement | AID 652068, 2013 | inhibition, % at 3 µM | 4,300 compounds, 94% hits;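 active = inhibition above its plate's cutoff, the mean test-well inhibition plus 3 SD, cut at about 4.8% in these data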;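 also: 0% = DNA dye mix with DMSO and 100% = 100 µM mitoxantrone; hits displace the dye from DNA and so lower well fluorescence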
An asterisk follows results filed as active; ? = inconclusive; · = no result given.

SMILES	ALR inh	PHOSPHO1 block	A3G deaminase	APOBEC3A inh	rCAG binder	aDG glyco act	rCAG bind conf	DNA CAG counter
Oc1ccccc1-c1nc2c3ccccc3c3ccccc3c2[nH]1	10	8	·	·	56*	1	39*	29*
O=C(Nc1ccc(Cl)c(S(=O)(=O)Nc2ccccc2Cl)c1)c1cccs1	-5	-5	-2	2	48*	0	29	11*
O=C(N[C@H](C(=O)N1CCC[C@H]1C(=O)NC1CCCC1)C1CCCCC1)c1ccccn1	·	·	·	·	-2	·	·	·
COC(=O)[C@@]12C[C@@H](CC(=O)N3CCSCC3)C(=O)N(Cc3ccc4c(c3)OCO4)C1=CCC(C)(C)C2	·	·	·	·	2	0	·	·
CCCSc1nc(O)c(C2OC(=O)c3c2ccc(OC)c3OC)c(=O)n1C (configuration not stated)	?	-8	0	3	10	0	·	·
CCOC(=O)c1csc(NC(=O)CCS(=O)(=O)c2ccc(Cl)cc2)n1	·	·	·	·	-1	2	·	·
N#C/C(=C\c1ccc(O)c(O)c1)C(=O)NCCCc1ccccc1	·	-14	-9	-5	22	0	·	·
O=C(O)c1ccc(COc2ccccc2/C=C2\NC(=O)N(Cc3ccccc3)C2=O)cc1	7	42	-6	-2	43*	0	46*	11*
Cc1cccc(-c2cccc3c4c([nH]c23)[C@@H]2C[C@H](N(C)C(=O)c3cccc(Cl)c3)[C@H]([C@H](C)O)CN2CC4)c1	·	·	·	·	8	·	·	·
Cc1ccc(C(=O)N/C(=C/c2cn(-c3ccccc3)nc2-c2ccccc2)C(=O)O)cc1	11	-10	-3	3	52*	0	45*	12*
O=Cc1ccc(/C=C2\c3ccccc3C(=O)N2c2ccccc2)o1	·	·	·	·	41*	·	23	15*
Cc1ccc(C(=O)N[C@H](C(=O)OCc2cc(=O)n3c(n2)sc2ccccc23)C(C)C)cc1	·	-16	9	19	10	0	·	·
CCCCCCCCCC(=O)O	·	·	-4	-2	1	0	·	·
O=C(CNC(=O)c1ccccc1Br)N/N=C/c1ccccc1O	11	44	-4	-2	0	1	·	·
Cc1cc(N2C(=O)C(O)=C(C(=O)c3cc4ccccc4o3)C2c2ccc(Cl)cc2)no1 (configuration not stated)	-3	51	-4	-5	56*	0	75*	38*
Cc1cc(C)cc(NC(=S)N(Cc2ccc(Br)cc2)Cc2ccc(C(=O)O)cc2)c1	13	-31	-8	-2	65*	0	68*	27*
CCOc1ccc([C@@H]2CC=C(C(=O)O)[C@H](c3ccc(F)cc3)N2S(=O)(=O)c2ccc(C)cc2)cc1	3	·	-2	1	52*	0	51*	15*
CC(=O)Nc1ccc(S(=O)(=O)Nc2nccs2)cc1	4	24	-3	-1	-3	0	·	·
COc1cccc(C=NNC(=O)CSc2nc3ccccc3[nH]2)c1O	·	·	·	·	10	·	·	·
Cc1nn(-c2ccc(F)cc2)c(Cl)c1/C=C(/CC(=O)O)c1nc2ccccc2s1	·	·	·	·	51*	0	43*	13*
O=C(Nc1c(-c2ccccc2)nc2ncccn12)c1ccc(F)cc1	·	·	·	·	0	·	·	·
CCCCCc1c2c(cc(O)c1C(=O)O)OC(=O)c1cc(C(=O)CCCC)c(OC)cc1O2	·	·	0	1	87*	0	88*	61*
Cc1ccc(S(=O)(=O)N(C)C)cc1NC(=O)CSc1nnc(C2CC2)n1C1CC1	·	·	-8	-4	4	0	·	·
CSc1n[nH]c(-c2cccs2)n1	·	·	·	·	3	·	·	·
CN(C(=O)c1cccc(NC(=O)Cc2ccc(NC(=O)C3CCN(S(=O)(=O)c4cccc([N+](=O)[O-])c4)CC3)cc2)c1)C1CCCCC1	·	·	·	·	18	0	·	·
SMILES	ALR inh	PHOSPHO1 block	A3G deaminase	APOBEC3A inh	rCAG binder	aDG glyco act	rCAG bind conf	DNA CAG counter
C[C@H]1CCCN1c1ccc2c(c1)OCCCN(C1CC1)S2(=O)=O	·	·	·	·	0	·	·	·
CCCCCCN1C=CC(=C/C=C(\C#N)C(=O)OCC)C=C1	5	-19	-93	-37	-66	2	·	·
COc1ccc(CNC(=O)c2cc(-c3ccccc3)c(N3CCOCC3)s2)cc1OC	·	·	·	·	4	·	·	·
Cn1c(SC/C=C/c2ccccc2)nnc1-c1cccnc1	·	·	·	·	4	·	·	·
COC(=O)c1sc(N2C(=O)C(=O)/C(=C(/O)c3ccccc3)C2c2ccco2)nc1C (configuration not stated)	90*	-3	-1	3	37*	0	31	6.3*
CCOC(=O)C1=C(O)/C(=C\c2ccc(CNC(=O)C(=O)Nc3ccccc3)o2)N=C1C	-6	83*	13	21	46*	0	39*	19*
O=C(COc1ccc(Cl)cc1Cl)Nc1ccc(C(=O)Nc2ccccc2C(=O)O)cc1	-2	38	-8	2	50*	0	86*	74*
COc1ccc2c(c1)CCCN2C(=O)C1CCCN(S(=O)(=O)c2cccc3cccnc23)C1 (configuration not stated)	·	·	·	·	1	·	·	·
COc1ccc([N+](=O)[O-])cc1NC(=S)NC(NC(=O)C(c1ccccc1)c1ccccc1)C(Cl)(Cl)Cl (configuration not stated)	-2	18	7	-18	47*	2	39*	23*
O=C(O)c1ccccc1NS(=O)(=O)c1ccc(NN=Cc2cccc(Cl)c2)c([N+](=O)[O-])c1	·	·	-6	-3	59*	0	90*	68*
Cc1cc(NC(=S)N(Cc2ccc(Cl)cc2)Cc2ccc(C(=O)O)cc2)ccc1Cl	2	-10	-9	0	69*	1	83*	47*

Screening data as filed in PubChem BioAssay.
